Measurements as given in PubChem BioAssay (NCATS).
Results filed as inconclusive are left out. Calls of active or inactive are those of the source. Unless noted, the call rests on the fitted dose curve; in most records, active means well fitted curve in the direction sought with a large enough effect; inconclusive means small, poorly fitted or top-dose-only effect, or another doubt; inactive means no such curve, though single readings can be large; an effect the other way counts as inactive or inconclusive.

Experiments:
[1] = Cell Viability - BJ (AID 421; calls by dose curve;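 further: potency means the concentration at half of the fitted maximal effect; cells exposed to compound for 40 hours at 37 °C before readout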); conditions: BJ fibroblast viability, qHTS
Outline: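 Cytotoxicity in human BJ foreskin fibroblasts is scored as loss of cellular ATP after a 40-hour exposure, measured by luciferase luminescence. Controls are DMSO and 100 uM tamoxifen.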

[2] = Cell Viability - Jurkat (AID 426;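 active means dose-dependent loss of cell ATP signal giving a full or clear fitted curve, ranked by lower potency value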;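 further: potency means the concentration at half of the fitted maximal effect; cells exposed to compound for 40 hours at 37 °C before ATP read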); conditions: qHTS
Outline: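 Cytotoxicity was scored as loss of cellular ATP, measured by luciferase-based luminescence, in Jurkat clone E6-1 cells after 40 h compound treatment; tamoxifen and doxorubicin served as positive controls.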

[3] = Cell Viability - HepG2 (AID 433; calls by dose curve;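 further: potency means the concentration at half of the fitted maximal effect; potency for ATP loss meaning cytotoxicity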); conditions: qHTS
Outline: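 Cytotoxicity is scored as loss of intracellular ATP in HepG2 cells exposed to compounds for 40 h. Concentration-response curves, normalized to DMSO and 100 uM tamoxifen, give AC50 values.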

[4] = molecular target: Mitogen-activated protein kinase 10 (Mus musculus) (UniProt Q61831); experiment: JNK3 AlphaScreen Assay (AID 530; active means well fitted curve in either direction with a large enough effect, not every such curve was filed as active;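 further: kinase came from lysate of stimulated human HepG2 cells; signal reports phosphorylation of biotinylated GST-cJun 1-79 at Ser73 with 10 µM ATP; on the % scale 0 is the no-effect control and ±100 the full control effect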); conditions: JNK3 lysate, c-Jun phosphorylation; series mostly up to 25.6 µM
Outline: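 Biotinylated GST-cJun(1-79) served as substrate for JNK3 in HepG2 lysates stimulated with IL-1beta and TNF-alpha. ATP was 10 uM final, pH 7.6. Ser73 phosphorylation was quantified by AlphaScreen (680 nm excitation).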

[5] = Cell Viability - N2a (AID 540); conditions: N2a mouse neuroblastoma cell viability; activity change, negative = cytotoxicity: at 92.2 µM (top of the series);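 further: cells exposed to compound for 40 h at 37 °C; nearly all actives have a fitted effect of over 45% in size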; further: potency means the concentration at half of the fitted maximal effect;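 on activity change, negative = cytotoxicity: plate controls were DMSO alone for no effect and tamoxifen control for full effect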
Outline: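 In this qHTS cytotoxicity screen, ATP-dependent luciferase luminescence reports viable N2a cells after a 40 hr compound exposure in complete culture medium. Potencies are AC50 values from standard Hill equation fits.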

[6] = Cell Viability - SH-SY5Y (AID 544); conditions: SH-SY5Y neuroblastoma cell viability; viability change, negative = cytotoxic: at 92.2 µM (top of the series); further: nearly all actives have a fitted effect of over 55% in size; further: potency means the concentration at half of the fitted maximal effect;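 on viability change, negative = cytotoxic: 0% = DMSO alone and -100% = 100 µM tamoxifen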
Outline: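 Quantitative HTS in SH-SY5Y neuroblastoma cells, 40 hr treatment at 37 °C, ATP content by luciferase luminescence; AC50 from Hill fits.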

[7] = Cell Viability - Mesenchymal (AID 546); conditions: mesenchymal cells viability, qHTS; activity change, negative = cytotoxicity: at 91.7 µM (top of the series);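 further: cells exposed to compound for 40 hours before reading; 0% = DMSO only and -100% = 100 µM tamoxifen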
Outline: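 In this qHTS cytotoxicity format, glomerulus-derived human mesenchymal kidney cells received compound for 40 hr, then luciferase-based ATP quantitation. Concentration-response data were fitted with the Hill equation.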

[8] = Cell Viability - SK-N-SH (AID 435; calls by dose curve;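 further: potency means the concentration at half of the fitted maximal effect; compound exposure lasted 40 h at 37 °C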); conditions: SK-N-SH neuroblastoma cell viability qHTS
Outline: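 Cells seeded at 1500 per well and incubated 5 hr at 37 °C. Compound added, then 40 hr at 37 °C. CellTiter-Glo added, 20 min at room temperature, luminescence read.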

[9] = molecular target: Glucocorticoid receptor (Homo sapiens) (UniProt P04150); experiment: GR-GFP Redistribution (AID 450;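 active means compounds whose dose series gives a full or clear partial fitted curve of increased nuclear translocation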; further: potency means the concentration at half of the fitted maximal effect); conditions: U2OS GR-GFP nuclear translocation, laser cytometry, 2 h
[10] = molecular target: Glucocorticoid receptor (Homo sapiens) (UniProt P04150); experiment: GR-EFC Redistribution (AID 451; calls by dose curve; further: potency means the concentration at half of the fitted maximal effect); conditions: CHO-K1 GR-EFC translocation, beta-gal luminescence, 2 h
Outline: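 CHO-K1 cells stably expressing nuclear-localized β-gal enzyme acceptor and GR fused C-terminally to the enzyme donor fragment; ligand-driven nuclear translocation restores β-gal by complementation. Compounds titrated up to 46 uM final, 2 h at 37 °C; luminescence read.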

[11] = Cell Viability - NIH 3T3 (AID 541); conditions: NIH 3T3 cell viability, qHTS; activity change, negative = cytotoxicity: at 92.2 µM (top of the series); further: nearly all actives have a fitted effect of over 25% in size; further: potency means the concentration at half of the fitted maximal effect;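 on activity change, negative = cytotoxicity: plate controls were DMSO alone for no effect and tamoxifen positive control for full effect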
Outline: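 In this cytotoxicity screen, acute toxicity is scored as an ATP drop measured by CellTiter-Glo in NIH 3T3 fibroblasts following a 40 hr, 37 °C incubation with compound.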

[12] = Cell Viability - HUV-EC-C (AID 542); conditions: HUV-EC-C endothelial cell viability, qHTS; series mostly up to 92.2 µM; further: nearly all actives have a fitted effect of over 35% in size; further: potency means the concentration at half of the fitted maximal effect
Outline: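 Concentration-dependent ATP loss in HUV-EC-C cells is the measure. Exposure lasts 40 hr at 37 °C; luminescence follows CellTiter-Glo addition, and Hill fits give AC50.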

[13] = Cell Viability - H-4-II-E (AID 543); conditions: H-4-II-E rat hepatoma viability; series mostly up to 92.2 µM; further: nearly all actives have a fitted effect of over 35% in size; further: potency means the concentration at half of the fitted maximal effect
Outline: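 AC50 from Hill-modelled qHTS concentration-response curves. H-4-II-E rat hepatoma cells in complete medium, 40 hr exposure at 37 °C, viability by CellTiter-Glo ATP luminescence.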

[14] = AP1 Signaling Pathway (AID 357; active means well fitted curve in either direction with a large enough effect, not every such curve was filed as active;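 further: ME-180 reporter cells stimulated with EGF at its EC50 level; on the % scale 0 is the no-effect control and ±100 the full control effect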); conditions: ME-180 AP-1-bla reporter, EGF-induced, beta-lactamase ratio, 5 h; at 17.2 µM (top of the series)
Outline: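 Modulation of EGF-driven AP-1 transcription was assessed with a beta-lactamase reporter in ME-180 cells. Compound and EC50 EGF were co-incubated 5 hours at 37 °C before 2.5-hour CCF4 loading at room temperature and dual-emission reading.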

[15] = Stat Signaling Pathway (AID 446; active means well fitted curve in either direction with a large enough effect, not every such curve was filed as active;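 further: ME-180 cervical cancer cells given 40 pM IL-6 alongside compound; SIE-controlled beta-lactamase reporter measured as 460/530 nm FRET emission ratio; on the % scale 0 is the no-effect control and ±100 the full control effect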); conditions: ME-180 (cervical carcinoma) SIE beta-lactamase reporter, IL-6 stimulated, 5 h; at 17.2 µM (top of the series)
Outline: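 Emission at 460 and 530 nm (excitation 405 nm) reports SIE-controlled beta-lactamase in ME-180 cells. Cells received compound with 40 pM IL-6 for 5 hrs at 37 C; data scaled between 300 pM IL-6 and 125 nM JAK-inhibitor controls.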

[16] = Cell Viability - Hek293 (AID 427;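 active means compounds whose dose-response curve shows a full or clear partial loss of cell viability, called from curve shape rather than a numeric limit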;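 further: potency means the concentration at half of the fitted maximal effect; cells exposed to compound for 40 hours at 37 °C before reading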); conditions: qHTS
Outline: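 qHTS, human embryonic kidney (adenovirus-transformed) cells; 40 hr cpd, 37 °C; CellTiter-Glo ATP luminescence. Norm: DMSO = 0, 100 uM tamoxifen = 100% inhibition. Hill-fit AC50.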

[17] = Cell Viability - Renal Proximal Tubule (AID 545); conditions: renal proximal tubule cells viability, primary cells of rat origin; activity change, negative = cytotoxicity: at 91.7 µM (top of the series);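 further: 0% = DMSO only and -100% = 100 µM tamoxifen; nearly all actives have a fitted effect of over 40% in size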
Outline: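 Cytotoxicity is scored as a concentration-dependent drop in cellular ATP in primary rat renal proximal tubule cells exposed for 40 hr. AC50 derives from Hill modelling.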

[18] = NFAT Signaling Pathway (AID 444; active means well fitted curve in either direction with a large enough effect, not every such curve was filed as active;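 further: carbachol stimulus at about its EC50 of 1 µM final; on the % scale 0 is the no-effect control and ±100 the full control effect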); conditions: Jurkat NFAT-bla M1, carbachol, beta-lactamase ratio, 5 h; at 17.2 µM (top of the series)
Outline: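 Jurkat cells carrying an NFAT-driven β-lactamase reporter and co-transfected muscarinic M1 receptor were treated with compound plus carbachol (1 uM final, an EC50 level) for 5 h at 37 °C. CCF4 loading followed for 1 h at RT; 460/530 nm ratio gave %activity.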

[19] = molecular target: Cytochrome P450 1A2 (Homo sapiens) (UniProt P05177); experiment: p450-cyp1a2 (AID 410; calls by dose curve; further: potency means the concentration at half of the fitted maximal effect); conditions: recombinant CYP1A2, luciferin-ME demethylation, luminescence; series mostly up to 25.6 µM
Outline: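 Read-out is luminescence from luciferin produced by CYP1A2 demethylation of Luciferin-ME (100uM, at Km). Detection reagent stopped the 60 min NADPH-dependent reaction; signals were normalized to 57 uM furafylline.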

Sequence of Glucocorticoid receptor (Homo sapiens) (P04150 whole entry, looked up, the tested form may be a part): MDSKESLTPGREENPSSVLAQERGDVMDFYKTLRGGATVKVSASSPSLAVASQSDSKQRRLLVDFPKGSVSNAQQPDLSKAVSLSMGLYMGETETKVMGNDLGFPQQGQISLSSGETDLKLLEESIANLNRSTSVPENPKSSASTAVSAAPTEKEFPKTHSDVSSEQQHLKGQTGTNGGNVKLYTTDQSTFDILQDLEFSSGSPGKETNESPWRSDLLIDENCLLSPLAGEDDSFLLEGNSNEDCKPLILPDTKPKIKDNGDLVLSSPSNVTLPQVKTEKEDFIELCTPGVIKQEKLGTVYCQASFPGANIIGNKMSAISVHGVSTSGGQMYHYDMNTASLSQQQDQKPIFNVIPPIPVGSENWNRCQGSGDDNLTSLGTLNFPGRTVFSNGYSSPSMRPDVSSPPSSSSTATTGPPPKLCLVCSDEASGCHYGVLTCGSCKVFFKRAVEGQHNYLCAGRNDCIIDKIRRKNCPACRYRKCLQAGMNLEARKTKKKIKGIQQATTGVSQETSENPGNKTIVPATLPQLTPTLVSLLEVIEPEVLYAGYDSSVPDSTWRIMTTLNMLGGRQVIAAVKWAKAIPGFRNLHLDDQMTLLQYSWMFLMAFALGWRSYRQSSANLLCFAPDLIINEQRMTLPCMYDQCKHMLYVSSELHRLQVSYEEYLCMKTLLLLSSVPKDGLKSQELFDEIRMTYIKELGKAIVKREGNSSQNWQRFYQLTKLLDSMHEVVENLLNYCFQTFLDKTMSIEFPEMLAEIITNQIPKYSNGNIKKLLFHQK
Sequence of Cytochrome P450 1A2 (Homo sapiens) (P05177 whole entry, looked up): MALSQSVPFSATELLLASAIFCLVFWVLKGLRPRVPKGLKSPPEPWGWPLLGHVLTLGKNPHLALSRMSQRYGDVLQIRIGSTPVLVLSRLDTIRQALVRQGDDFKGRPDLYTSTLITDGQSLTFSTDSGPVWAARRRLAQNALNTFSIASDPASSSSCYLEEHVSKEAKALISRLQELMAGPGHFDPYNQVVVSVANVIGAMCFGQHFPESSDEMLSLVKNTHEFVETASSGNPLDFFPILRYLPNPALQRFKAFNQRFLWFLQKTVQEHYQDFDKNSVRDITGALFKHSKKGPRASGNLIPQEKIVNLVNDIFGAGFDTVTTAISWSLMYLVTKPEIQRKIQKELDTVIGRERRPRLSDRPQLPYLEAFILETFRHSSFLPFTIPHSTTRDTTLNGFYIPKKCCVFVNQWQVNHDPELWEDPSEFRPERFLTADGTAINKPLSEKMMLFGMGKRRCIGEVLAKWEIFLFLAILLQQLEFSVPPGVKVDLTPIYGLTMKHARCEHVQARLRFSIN

CC/C(=C(/CC)c1ccc(O)cc1)c1ccc(O)cc1
active: Potency [2] 21.5 µM | activity change, negative = cytotoxicity [5] -83.5% | Potency [6] 31.6 µM
inactive: Potency [1] > 92 µM | Potency [3] > 92 µM | outcome [4] | activity change, negative = cytotoxicity [7] -3%

Oc1c(I)cc(Cl)c2cccnc12
inactive: Potency [9] > 20.6 µM | Potency [10] > 20.6 µM
active: Potency [8] 38.6 µM | Potency [5] 31.6 µM | Potency [11] 5.01 µM | Potency [12] 31.6 µM | Potency [13] 50.1 µM | viability change, negative = cytotoxic [6] -84.2%

CN(C)CCCOc1nn(Cc2ccccc2)c2ccccc12
inactive: activity change, negative = inhibition [14] 10.8% | activity, negative = inhibition [15] -8.78% | Potency [9] > 20.6 µM | Potency [10] > 20.6 µM | outcome [4]

Nc1ccc(C(=O)O)cc1
inactive: Potency [1] > 92 µM | Potency [2] > 92 µM | Potency [16] > 92 µM | Potency [3] > 92 µM | Potency [8] > 92 µM | outcome [4] | Potency [5] | Potency [11] | Potency [12] | Potency [13] | Potency [6] | activity change, negative = cytotoxicity [17] -7.22% | activity change, negative = cytotoxicity [7] -3.72%

Cc1cccc(C)c1NC(=O)CN1CCN(CCCC(c2ccc(F)cc2)c2ccc(F)cc2)CC1
inactive: activity change, negative = inhibition [14] 4.39% | activity change, negative = inhibition [18] 5.94% | activity, negative = inhibition [15] -20% | outcome [4]

CNCC[C@@H](Oc1ccccc1C)c1ccccc1
inactive: Potency [10] > 46 µM | outcome [4]
active: Potency [19] 15.8 µM

CCCCCCc1ccc(O)cc1O
inactive: Potency [1] > 92 µM | Potency [2] > 92 µM | Potency [16] > 92 µM | Potency [3] > 92 µM | Potency [8] > 92 µM | outcome [4] | Potency [12] | Potency [13] | Potency [6] | activity change, negative = cytotoxicity [17] -9.26% | activity change, negative = cytotoxicity [7] -9.3%
